# PubChem BioAssay (NCI)
# The panel holds about 83,000 compounds, 20% with a hit somewhere; the sample as a whole holds those more often.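 Compound tested at a single concentration for 48 hours in 96-well plates; a percent growth value below 10 was scored as active.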 Unmarked numbers belong to inactive results. The source made the active and inactive calls. *1 amine or outer side, *2 acyl side, *3 side chain or, on linkers, in order; H or OH if unused. Where a SMILES comes first, the peptide text is derived from it. Bridges are numbered along the chain shown (N, C = ends). Roman numbers before positions name the chains, in order. [ ]: non-standard residue; d: D form. The star is where a group is joined. Actinocin(1to9) = Cc1c2oc3c(C)ccc(C(=O)[*:2])c3nc-2c(C(=O)[*:1])c(N)c1=O; X5 = CCC(=O)CC1CC(C)CC(C(=O)[*:2])N1[*:1]; NMeV = CN[CH](C(=O)O)C(C)C; X4 = CCCCCCCCC(C)C(=O)*; Aib = CC(C)(N)C(=O)O; X6 = CC(CN(C)CCO)N*; Sar = CNCC(=O)O
# System: CCRF-CEM leukemia
# Experiment: NCI-60 one-dose screen, 48 h (100 = growth as untreated, 0 = no growth, -100 = all killed)
# Details: 10 µM unless noted
# Method: Growth inhibition of the CCRF-CEM human tumor cell line is measured as a screen for anti-cancer activity. Cells are grown in 96 well plates and exposed to the test compound for 48 hours. Compounds are tested at a single concentration, which is 10^-5 M for most compounds. The reported endpoint is percent growth (GI% or GIPRCNT), where numbers from 0 - 100% represent growth inhibition, and numbers from -100% - 0 represent cell death. For example, a value of 40 represents 60% growth inhibition. A value of 0 means no net growth occurred over the course of the experiment. A value of -40 indicates 40% of cells at the beginning of the experiment died by the end of the experiment. A value of -100 means all cells are dead at the end of the experiment.
# NCI-60 Human Tumor Cell Lines Screen was performed using the standard one-dose NCI protocol, which is described in more detail at https://dtp.cancer.gov/discovery_development/nci-60/default.htm.
# Compounds with GIPRCNT values below 10 were considered active. Activity score was based on GIPRCNT using the following formula: […]
# Score is 0 for GIPRCNT values of 100 or above, 50 for GIPRCNT values of 0, and 100 for GIPRCNT values of -100.
row,SMILES,growth
1,CN(C)c1ccc(C(C#N)(c2ccccc2)c2ccc(N(C)C)cc2)cc1,69.3%
2,Nc1nc(N)c2cc(Sc3cccc(C(F)(F)F)c3)ccc2n1,33.2%
3,CCCCCCCCCCCC1N=C(N)N=C(N)N1c1cccc(Br)c1 (stereo not given),-15.1% (active)
4,O=[N+]([O-])CC(O)c1ccccc1 (stereo not given),104%
5,O=C/C=C/c1ccc([N+](=O)[O-])cc1,87.6%
6,CCOC(=O)C1=NN(c2ccccc2)C(=O)/C1=C\N1C(=O)/C(=C/c2cccc(O)c2)SC1=S,93%
7,O=C1/C(=C/c2ccccc2)CCC/C1=C\c1ccccc1,76.3%
8,Cc1c(O)ccc(SC#N)c1C,30.7%
9,CC(C)Nc1ccc(Nc2ccc(NC(C)C)cc2)cc1,58.6%
10,CCC[CH2][Sn]1([CH2]CCC)[O]C2C(CO)OC(n3ccc(N)nc3=O)C2[O]1 (stereo not given),-30.7% (active)
11,O=C1C(=O)c2cccnc2-c2ncccc21,-32.6% (active)
12,CCc1oc2ccccc2c1C(=O)c1cc(Br)c(O)c(Br)c1,41.8%
13,Cn1c(-c2ccccc2)c(/C=C/C2=[N+](C)c3ccccc3C2(C)C)c2ccccc21,8% (active)
14,Oc1cc(Cl)ccc1Cc1ccc(Cl)cc1O,45.7%
15,CCCCCCCCC(=O)OCCCC(CCC(CCC1CCCO1)OC(=O)CCCCCCCC)OC(=O)CCCCCCCC (stereo not given),87.6%
16,CC(=O)OC1CC2CCC1(C)C2(C)C (stereo not given),-45% (active)
17,"CCC(C)C1NC(=O)C(NC(=O)c2c3nc4c(C(=O)NC5C(=O)NC(C(C)CC)C(=O)N6CCCC6C(=O)N(C)CC(=O)N(C)C(C(C)C)C(=O)OC5C)ccc(C)c4oc-3c(C)c(=O)c2N)C(C)OC(=O)C(C(C)C)N(C)C(=O)CN(C)C(=O)C2CCCN2C1=O (stereo not given) (I: TIP[Sar][NMeV] / II: TIP[Sar][NMeV]; ester I:1-I:C, II:1-II:C; linker I:N-II:N via Actinocin(1to9); configuration not given here)",-5.99% (active)
18,O=C1C=CC(=O)c2c(O)c(CO)c(CO)c(O)c21,78.5%
19,O=C1/C(=C/c2ccccn2)CCc2ccccc21,51.6%
20,C(=N\Nc1ccc2ccccc2n1)/c1ccccn1,16.9%

row,SMILES,growth
1,[Cl-].[Rh+3].c1ccc(-c2ccnc3c2ccc2c(-c4ccccc4)ccnc23)cc1.c1ccc(-c2ccnc3c2ccc2c(-c4ccccc4)ccnc23)cc1.c1ccc(-c2ccnc3c2ccc2c(-c4ccccc4)ccnc23)cc1,76.2%
2,COC(=O)c1cc([N+](=O)[O-])cc([N+](=O)[O-])c1Cl,29.8%
3,Cc1cc(C(=C2C=CC(=Nc3ccccc3)C=C2)c2ccc(Nc3ccccc3)cc2)ccc1N,3.34% (active)
4,N=C(N)Sc1cccc[n+]1[O-],-8.85% (active)
5,CCOC(=O)C1(C)CCCC1N (stereo not given),103%
6,COc1cc(/C=C/C(=O)CC(=O)/C=C/c2ccc(O)c(OC)c2)ccc1O,5.28% (active)
7,O=C1C=CC(=O)N1c1cccc2c1CCCC2,9.65% (active)
8,Cc1ccc2c(c1)sc(-c1ccc(N(C)C)cc1)[n+]2C,10.7%
9,CCCCCCCCC(C)C(=O)N1CCCC1C(=O)N1C(CC(=O)CC)CC(C)CC1C(=O)NC(C)C(=O)NC(C)(C)C(=O)NC(C)(C)C(=O)NC(C(=O)NC(C)C(=O)NC(C)(C)C(=O)NC(C)(C)C(=O)NC(C)CN(C)CCO)C(C)CC (stereo not given) (X4-P[X5]A[Aib][Aib]IA[Aib][Aib]-X6; configuration not given here),-33.3% (active)
10,CCc1cccc(CC)c1N1C(=O)C=CC1=O,17%
11,CC(C)=CCCC(C)C1=C(O)C(=O)C(C)=CC1=O (stereo not given),-29.2% (active)
12,O=C1Nc2ccc(Br)cc2C1=O,93.5%
13,N#CC1c2ccccc2C=CN1C(=O)CCCl (stereo not given),8.12% (active)
14,CC(/C=N/NC(N)=S)Cc1ccc(C(C)C)cc1 (stereo not given),65.9%
15,CCCOC(=O)c1nc(N(CC2CCCCC2)C(=O)NC)sc1/N=C/c1ccccc1,2.45% (active)
16,Cc1nnc(N/N=C/c2ccc([N+](=O)[O-])o2)[nH]c1=O,-21.9% (active)
17,CCC(C)C(N)C(=O)NC(CC(N)=O)C(=O)NC(CC(C)C)C(=O)NC(CCCCN)C(=O)NC(C)C(=O)NC(CC(C)C)C(=O)NC(C)C(=O)NC(C)C(=O)NC(CC(C)C)C(=O)NC(C)C(=O)NC(CCCCN)C(=O)NC(CCCCN)C(=O)NC(C(=O)NC(CC(C)C)C(N)=O)C(C)CC (stereo not given),83.8%
18,N#CCc1cccc2ccccc12,91.9%
19,CN=C(N)N/N=C(\C)c1ccc2c(c1)Cc1ccccc1-2,-35.2% (active)
20,Cc1ccc(NC2=CC(=O)C(=O)c3ccccc32)cc1,27%
